According to the supplement of paper PMC11732987, “Enantioselective OTUD7B fragment discovery through chemoproteomics screening and high-throughput optimisation” (Communications Chemistry, 2025):

Legend:
Test in all cases: log2 ratio of Biotin-Ahx-Ub-VS probe labelling (fragment/DMSO); higher = less target engagement (more negative = stronger competition), active = hit call of the paper (q ≤ 0.05, log2 ratio ≤ -1)
Details in all cases: compound concentration: 200 uM; treatment time: 3 h
USP42 = target: T1, USP42 (UniProt Q9H9J4)
T1 sequence (whole entry): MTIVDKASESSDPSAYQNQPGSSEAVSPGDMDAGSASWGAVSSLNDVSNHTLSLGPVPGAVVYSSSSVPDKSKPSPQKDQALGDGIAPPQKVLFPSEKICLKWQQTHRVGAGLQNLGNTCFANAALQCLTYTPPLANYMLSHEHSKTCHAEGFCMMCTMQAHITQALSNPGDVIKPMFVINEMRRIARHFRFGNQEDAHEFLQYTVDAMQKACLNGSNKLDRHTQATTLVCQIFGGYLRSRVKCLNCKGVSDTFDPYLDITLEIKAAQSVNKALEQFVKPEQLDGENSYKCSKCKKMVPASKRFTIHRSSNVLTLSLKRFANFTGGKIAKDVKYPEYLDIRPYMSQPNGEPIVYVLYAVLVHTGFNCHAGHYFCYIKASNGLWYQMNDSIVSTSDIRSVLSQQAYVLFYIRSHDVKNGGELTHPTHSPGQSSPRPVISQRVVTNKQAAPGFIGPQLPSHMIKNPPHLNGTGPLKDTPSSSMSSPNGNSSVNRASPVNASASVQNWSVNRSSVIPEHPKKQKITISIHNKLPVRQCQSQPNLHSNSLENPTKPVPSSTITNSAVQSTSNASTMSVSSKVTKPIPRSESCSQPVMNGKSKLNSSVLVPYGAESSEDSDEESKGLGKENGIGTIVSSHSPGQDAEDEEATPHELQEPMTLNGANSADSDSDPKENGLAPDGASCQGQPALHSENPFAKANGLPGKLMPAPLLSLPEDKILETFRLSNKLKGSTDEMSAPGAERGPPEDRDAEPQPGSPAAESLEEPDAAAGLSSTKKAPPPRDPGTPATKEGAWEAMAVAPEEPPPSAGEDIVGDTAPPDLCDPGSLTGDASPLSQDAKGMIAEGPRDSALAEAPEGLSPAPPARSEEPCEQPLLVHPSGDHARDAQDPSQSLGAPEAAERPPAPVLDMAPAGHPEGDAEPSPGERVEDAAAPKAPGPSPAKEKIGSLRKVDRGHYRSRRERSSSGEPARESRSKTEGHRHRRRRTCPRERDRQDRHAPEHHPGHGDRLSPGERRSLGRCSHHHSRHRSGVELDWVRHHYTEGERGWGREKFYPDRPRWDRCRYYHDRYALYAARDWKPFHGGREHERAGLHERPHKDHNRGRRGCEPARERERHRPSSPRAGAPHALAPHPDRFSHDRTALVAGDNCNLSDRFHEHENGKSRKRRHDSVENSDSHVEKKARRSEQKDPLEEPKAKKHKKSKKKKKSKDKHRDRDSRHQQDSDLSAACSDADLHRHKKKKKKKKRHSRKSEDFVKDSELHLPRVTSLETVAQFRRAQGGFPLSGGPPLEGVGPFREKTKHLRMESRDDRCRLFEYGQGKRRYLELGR
Summary of the method: (§1)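 In triplicate, 495 µg of HEK293T lysate per sample was incubated with fragment at 200 µM or vehicle for 3 h. Biotin-Ahx-Ub-VS was then added to 0.5 µM final for 1 h, and labelled DUBs were captured with NeutrAvidin, digested with LysC and trypsin, and measured by diaPASEF LC-MS/MS. Data are average log2 fragment/vehicle ratios by unpaired t-test from global-median-normalised Spectronaut label-free quantities, restricted to proteins with ≥2 unique peptides.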

USP46 = USP46 (UniProt P62068)
Summary of the method: as §1

USP47 = target: T2, USP47 (UniProt Q96K76)
T2 sequence (whole entry): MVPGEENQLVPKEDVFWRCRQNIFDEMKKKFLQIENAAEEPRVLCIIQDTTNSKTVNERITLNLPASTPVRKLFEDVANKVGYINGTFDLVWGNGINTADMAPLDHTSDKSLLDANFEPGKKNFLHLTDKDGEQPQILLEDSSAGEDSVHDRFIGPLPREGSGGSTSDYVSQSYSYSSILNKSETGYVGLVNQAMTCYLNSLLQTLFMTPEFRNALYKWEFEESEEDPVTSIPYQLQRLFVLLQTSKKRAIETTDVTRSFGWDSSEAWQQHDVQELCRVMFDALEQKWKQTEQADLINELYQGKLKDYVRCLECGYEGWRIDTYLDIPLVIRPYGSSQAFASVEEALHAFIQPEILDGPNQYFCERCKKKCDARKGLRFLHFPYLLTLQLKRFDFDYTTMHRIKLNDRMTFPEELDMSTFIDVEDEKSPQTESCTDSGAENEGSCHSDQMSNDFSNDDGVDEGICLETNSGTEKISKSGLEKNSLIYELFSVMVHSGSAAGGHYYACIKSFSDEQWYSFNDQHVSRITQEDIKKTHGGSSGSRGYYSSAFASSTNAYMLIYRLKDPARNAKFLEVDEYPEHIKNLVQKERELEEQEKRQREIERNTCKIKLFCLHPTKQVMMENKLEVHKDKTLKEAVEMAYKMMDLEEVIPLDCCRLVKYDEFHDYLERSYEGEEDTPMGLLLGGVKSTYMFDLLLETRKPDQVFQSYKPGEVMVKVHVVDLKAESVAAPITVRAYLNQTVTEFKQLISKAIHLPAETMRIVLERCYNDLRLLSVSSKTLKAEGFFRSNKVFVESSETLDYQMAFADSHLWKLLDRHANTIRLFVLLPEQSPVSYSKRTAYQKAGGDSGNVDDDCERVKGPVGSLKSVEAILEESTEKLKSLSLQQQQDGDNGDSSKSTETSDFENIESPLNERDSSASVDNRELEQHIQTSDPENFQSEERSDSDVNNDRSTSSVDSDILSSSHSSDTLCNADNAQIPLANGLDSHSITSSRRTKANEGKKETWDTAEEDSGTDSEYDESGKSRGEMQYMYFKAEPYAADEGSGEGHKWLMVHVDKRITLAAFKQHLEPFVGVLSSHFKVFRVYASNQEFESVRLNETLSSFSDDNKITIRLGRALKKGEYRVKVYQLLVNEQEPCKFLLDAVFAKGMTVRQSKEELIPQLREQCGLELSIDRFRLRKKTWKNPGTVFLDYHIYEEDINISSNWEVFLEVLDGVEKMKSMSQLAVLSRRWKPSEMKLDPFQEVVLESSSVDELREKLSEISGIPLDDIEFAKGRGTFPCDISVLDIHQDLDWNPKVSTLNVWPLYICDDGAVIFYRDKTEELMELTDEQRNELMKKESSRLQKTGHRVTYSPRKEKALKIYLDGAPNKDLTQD
Summary of the method: as §1

USP48 = target: T3, USP48 (UniProt Q86UV5)
T3 sequence (whole entry): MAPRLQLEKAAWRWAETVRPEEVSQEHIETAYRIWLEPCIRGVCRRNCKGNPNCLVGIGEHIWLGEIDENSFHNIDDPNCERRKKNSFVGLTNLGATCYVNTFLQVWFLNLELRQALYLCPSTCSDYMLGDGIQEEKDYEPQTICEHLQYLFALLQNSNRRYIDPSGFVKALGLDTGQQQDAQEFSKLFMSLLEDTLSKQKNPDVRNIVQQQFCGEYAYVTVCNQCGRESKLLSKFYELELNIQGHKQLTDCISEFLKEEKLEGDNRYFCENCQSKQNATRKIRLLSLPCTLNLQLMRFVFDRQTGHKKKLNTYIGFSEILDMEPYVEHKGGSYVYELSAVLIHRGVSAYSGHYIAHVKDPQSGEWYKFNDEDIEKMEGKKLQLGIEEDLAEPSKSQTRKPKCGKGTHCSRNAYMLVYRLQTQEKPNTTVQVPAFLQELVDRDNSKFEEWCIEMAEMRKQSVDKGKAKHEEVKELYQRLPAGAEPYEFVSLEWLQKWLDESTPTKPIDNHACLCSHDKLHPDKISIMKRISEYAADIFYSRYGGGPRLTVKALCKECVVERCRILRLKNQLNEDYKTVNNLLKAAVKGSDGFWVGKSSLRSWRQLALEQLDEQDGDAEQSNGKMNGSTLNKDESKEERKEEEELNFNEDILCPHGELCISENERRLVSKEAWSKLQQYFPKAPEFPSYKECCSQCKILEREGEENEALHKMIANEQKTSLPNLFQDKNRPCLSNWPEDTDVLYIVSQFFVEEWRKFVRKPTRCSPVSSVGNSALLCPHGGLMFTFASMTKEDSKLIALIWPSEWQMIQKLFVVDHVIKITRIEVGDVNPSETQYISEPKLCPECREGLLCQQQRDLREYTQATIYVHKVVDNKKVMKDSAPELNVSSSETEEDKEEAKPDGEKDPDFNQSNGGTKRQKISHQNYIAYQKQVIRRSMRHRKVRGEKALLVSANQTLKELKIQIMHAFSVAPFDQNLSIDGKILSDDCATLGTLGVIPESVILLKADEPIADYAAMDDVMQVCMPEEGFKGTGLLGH
Summary of the method: as §1

USP5 = target: T4, USP5 (UniProt P45974)
T4 sequence (whole entry): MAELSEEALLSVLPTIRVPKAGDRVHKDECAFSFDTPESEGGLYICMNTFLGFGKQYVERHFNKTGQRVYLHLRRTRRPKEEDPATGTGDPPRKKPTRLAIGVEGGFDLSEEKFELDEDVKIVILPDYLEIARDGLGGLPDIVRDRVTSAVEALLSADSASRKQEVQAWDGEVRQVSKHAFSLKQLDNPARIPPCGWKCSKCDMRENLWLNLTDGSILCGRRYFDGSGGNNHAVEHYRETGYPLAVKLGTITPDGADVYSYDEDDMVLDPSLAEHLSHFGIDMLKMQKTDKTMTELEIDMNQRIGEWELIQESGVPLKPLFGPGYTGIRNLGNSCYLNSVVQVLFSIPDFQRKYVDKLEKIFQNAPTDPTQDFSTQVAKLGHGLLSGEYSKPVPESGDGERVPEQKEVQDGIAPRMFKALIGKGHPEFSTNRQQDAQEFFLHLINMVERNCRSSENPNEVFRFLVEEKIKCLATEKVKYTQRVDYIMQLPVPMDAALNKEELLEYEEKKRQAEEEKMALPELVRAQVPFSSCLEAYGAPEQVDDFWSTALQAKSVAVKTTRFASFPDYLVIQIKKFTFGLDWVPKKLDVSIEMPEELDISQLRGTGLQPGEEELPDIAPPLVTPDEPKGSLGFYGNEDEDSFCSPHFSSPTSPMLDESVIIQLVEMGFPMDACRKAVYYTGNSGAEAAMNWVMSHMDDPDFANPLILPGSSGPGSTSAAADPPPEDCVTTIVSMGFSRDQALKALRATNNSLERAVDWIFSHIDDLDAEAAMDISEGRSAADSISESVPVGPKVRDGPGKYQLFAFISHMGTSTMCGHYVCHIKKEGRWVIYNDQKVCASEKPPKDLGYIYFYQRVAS
Summary of the method: as §1

USP54 = USP54 (UniProt Q70EL1)
Summary of the method: as §1

USP7 = USP7 (UniProt Q93009)
Summary of the method: as §1

USP8 = target: T5, USP8 (UniProt P40818)
T5 sequence (whole entry): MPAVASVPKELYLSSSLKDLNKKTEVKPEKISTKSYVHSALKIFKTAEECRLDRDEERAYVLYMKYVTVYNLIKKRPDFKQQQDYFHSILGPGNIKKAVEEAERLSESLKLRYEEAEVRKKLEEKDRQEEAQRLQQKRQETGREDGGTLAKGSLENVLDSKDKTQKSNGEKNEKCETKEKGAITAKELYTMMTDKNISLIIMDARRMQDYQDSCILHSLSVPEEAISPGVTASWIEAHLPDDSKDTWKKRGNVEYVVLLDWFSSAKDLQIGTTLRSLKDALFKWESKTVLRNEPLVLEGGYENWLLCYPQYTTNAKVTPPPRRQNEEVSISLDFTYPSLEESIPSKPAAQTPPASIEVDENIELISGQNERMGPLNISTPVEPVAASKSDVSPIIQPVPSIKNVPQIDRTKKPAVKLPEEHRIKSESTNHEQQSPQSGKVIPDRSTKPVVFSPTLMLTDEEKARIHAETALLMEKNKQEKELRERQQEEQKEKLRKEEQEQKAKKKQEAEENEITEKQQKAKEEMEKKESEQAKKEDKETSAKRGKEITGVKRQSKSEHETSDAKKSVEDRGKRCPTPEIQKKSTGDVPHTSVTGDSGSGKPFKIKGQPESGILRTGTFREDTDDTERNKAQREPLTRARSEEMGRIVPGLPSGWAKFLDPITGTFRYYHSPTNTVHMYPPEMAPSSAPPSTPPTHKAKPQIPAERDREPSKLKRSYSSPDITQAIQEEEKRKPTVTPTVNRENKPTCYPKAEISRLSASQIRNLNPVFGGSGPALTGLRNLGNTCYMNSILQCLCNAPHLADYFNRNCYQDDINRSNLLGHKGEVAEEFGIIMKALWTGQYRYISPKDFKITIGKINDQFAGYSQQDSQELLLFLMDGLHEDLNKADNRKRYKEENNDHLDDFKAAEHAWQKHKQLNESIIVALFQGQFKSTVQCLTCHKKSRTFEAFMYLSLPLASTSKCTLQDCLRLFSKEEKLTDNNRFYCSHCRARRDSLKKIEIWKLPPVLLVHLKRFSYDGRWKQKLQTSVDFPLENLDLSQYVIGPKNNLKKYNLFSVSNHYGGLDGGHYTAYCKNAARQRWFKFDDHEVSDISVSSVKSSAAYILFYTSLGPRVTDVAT
Summary of the method: as §1

Measured: log2 ratio of Biotin-Ahx-Ub-VS probe labelling

USP46, sequence (P62068 whole entry): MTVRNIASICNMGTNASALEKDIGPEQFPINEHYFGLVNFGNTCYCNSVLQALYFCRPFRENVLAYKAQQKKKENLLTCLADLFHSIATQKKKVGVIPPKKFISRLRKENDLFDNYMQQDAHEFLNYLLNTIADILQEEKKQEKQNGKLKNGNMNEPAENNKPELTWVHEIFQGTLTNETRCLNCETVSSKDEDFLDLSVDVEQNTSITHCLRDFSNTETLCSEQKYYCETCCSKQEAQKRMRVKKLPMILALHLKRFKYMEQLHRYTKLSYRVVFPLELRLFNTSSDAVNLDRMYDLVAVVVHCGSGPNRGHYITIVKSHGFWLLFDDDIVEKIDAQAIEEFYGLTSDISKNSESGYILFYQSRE
USP7, sequence (Q93009 whole entry, looked up): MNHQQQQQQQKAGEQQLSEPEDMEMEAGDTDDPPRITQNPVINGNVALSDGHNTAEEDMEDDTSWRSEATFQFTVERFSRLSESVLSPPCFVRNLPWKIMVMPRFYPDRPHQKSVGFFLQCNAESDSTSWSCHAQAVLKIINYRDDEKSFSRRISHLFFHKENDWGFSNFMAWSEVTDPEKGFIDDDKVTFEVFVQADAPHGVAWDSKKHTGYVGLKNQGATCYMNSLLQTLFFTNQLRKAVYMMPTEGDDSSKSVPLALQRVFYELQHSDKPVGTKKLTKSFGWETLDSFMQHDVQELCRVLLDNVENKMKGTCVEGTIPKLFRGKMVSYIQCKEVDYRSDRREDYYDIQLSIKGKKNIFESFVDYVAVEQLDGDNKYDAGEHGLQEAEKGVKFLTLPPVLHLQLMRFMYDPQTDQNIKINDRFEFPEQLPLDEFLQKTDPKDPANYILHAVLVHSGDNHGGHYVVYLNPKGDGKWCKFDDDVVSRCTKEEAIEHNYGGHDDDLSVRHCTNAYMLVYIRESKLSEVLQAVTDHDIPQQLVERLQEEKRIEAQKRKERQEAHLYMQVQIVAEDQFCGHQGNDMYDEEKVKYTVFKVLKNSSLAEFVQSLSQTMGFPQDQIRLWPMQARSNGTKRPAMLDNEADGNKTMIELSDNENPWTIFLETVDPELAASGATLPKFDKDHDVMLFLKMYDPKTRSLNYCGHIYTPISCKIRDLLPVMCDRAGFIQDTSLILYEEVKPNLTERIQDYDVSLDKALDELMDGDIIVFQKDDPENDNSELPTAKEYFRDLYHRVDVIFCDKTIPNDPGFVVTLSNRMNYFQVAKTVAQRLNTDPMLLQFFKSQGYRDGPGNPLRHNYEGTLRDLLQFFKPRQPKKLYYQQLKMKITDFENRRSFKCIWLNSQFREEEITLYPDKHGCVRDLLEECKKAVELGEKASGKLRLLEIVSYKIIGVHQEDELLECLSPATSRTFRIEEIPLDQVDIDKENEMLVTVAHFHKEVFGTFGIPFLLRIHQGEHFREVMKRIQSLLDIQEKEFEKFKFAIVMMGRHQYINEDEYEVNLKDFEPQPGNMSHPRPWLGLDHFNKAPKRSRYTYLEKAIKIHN
USP54, sequence (Q70EL1 whole entry): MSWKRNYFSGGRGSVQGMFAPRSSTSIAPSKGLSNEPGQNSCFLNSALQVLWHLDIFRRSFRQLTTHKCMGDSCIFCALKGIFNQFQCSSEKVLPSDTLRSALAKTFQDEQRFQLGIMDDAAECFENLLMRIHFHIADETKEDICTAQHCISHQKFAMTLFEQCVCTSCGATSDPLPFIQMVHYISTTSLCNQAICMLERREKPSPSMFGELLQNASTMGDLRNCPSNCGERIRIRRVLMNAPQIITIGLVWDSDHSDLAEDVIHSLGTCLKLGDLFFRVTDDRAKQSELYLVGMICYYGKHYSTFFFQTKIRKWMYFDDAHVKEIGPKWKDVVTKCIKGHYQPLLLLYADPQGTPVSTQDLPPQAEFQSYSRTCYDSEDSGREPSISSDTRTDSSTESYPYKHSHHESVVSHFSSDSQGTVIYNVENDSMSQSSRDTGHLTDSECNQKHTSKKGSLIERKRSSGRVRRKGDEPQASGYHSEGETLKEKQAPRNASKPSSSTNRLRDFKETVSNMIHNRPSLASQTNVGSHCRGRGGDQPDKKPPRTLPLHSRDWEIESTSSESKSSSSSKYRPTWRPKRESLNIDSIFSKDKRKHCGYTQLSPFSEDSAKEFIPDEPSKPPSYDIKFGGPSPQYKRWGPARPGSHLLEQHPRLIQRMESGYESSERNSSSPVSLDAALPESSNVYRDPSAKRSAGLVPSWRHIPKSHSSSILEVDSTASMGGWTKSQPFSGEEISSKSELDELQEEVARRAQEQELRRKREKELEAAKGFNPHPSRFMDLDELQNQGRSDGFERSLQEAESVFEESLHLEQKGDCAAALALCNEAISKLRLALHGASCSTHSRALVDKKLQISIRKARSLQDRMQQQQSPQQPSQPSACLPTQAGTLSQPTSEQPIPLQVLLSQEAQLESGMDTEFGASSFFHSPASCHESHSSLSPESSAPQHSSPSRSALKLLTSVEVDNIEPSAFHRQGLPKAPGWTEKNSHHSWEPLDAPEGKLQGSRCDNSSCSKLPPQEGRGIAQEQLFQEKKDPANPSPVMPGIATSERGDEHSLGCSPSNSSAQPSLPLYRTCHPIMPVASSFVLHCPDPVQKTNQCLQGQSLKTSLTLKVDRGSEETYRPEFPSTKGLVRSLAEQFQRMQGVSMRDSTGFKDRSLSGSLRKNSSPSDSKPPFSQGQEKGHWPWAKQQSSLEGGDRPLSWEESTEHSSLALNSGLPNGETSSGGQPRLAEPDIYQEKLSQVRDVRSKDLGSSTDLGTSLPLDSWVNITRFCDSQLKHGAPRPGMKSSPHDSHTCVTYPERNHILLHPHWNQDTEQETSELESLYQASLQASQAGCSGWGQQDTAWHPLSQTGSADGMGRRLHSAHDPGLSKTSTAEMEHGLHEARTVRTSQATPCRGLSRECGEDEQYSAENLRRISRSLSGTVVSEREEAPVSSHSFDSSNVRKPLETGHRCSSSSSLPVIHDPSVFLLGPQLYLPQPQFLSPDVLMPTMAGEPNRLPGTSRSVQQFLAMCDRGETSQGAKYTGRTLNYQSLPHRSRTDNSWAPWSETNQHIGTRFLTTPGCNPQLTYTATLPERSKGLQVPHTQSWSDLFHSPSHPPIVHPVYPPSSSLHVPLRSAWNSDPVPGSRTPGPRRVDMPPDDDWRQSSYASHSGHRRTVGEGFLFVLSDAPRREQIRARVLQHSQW

O=C(CCl)N1CCC(C(O)c2ccc(F)cc2)CC1 (stereo not drawn)
inactive: USP42 0.365 | USP46 0.252 | USP47 -0.324 | USP48 0.00604 | USP5 0.131 | USP54 -0.000277 | USP7 -0.0695 | USP8 0.0961
